Assay results taken from PubChem BioAssay AID1159580 (chemical genetic matrix, 2015).
Out of some 5,500 compounds screened, about 2,000 (36%) were called active. About 18% were inconclusive and are not listed. Cut-off read from the data, not from the text of the source: active = normalized growth mostly below about 0.91 (no sharp cut-off); inconclusive = no clear call, values can overlap the other calls; inactive = mostly above about 0.92. Some of the results follow.

Experiment: chemical genetic growth profiling, strain panel (AID 1159580);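 note: tested at 20 µM; growth read once vehicle control cultures reached saturation at 30 °C; 1 = growth at the plate median or of vehicle wells; lower values mean less growth of the strain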
Settings: growth OD

Measured: normalized growth

C/C1=C\CC(C)(C)/C=C/CC2(C)OC2CC1 (stereo unspecified)
inactive: S. cerevisiae deletion strains, locus YBR021W, strain FUR4, stronger effect = lower value 1.02 | S. cerevisiae deletion strains, locus YBR229C, strain ROT2, stronger effect = lower value 1.01 | S. cerevisiae deletion strains, locus YCL029C, strain bik1, stronger effect = lower value 0.999 | S. cerevisiae deletion strains, locus YDL035C, strain GPR1, stronger effect = lower value 0.998 | S. cerevisiae deletion strains, locus YDL074C, strain BRE1, stronger effect = lower value 1.01 | S. cerevisiae deletion strains, locus YDL101C, strain DUN1, stronger effect = lower value 1.03 | S. cerevisiae deletion strains, locus YDL185W, strain tfp1, stronger effect = lower value 1.01 | S. cerevisiae deletion strains, locus YDL192W, strain arf1, stronger effect = lower value 1.01 | S. cerevisiae deletion strains, locus YDR101C, strain arx1, stronger effect = lower value 0.968 | S. cerevisiae deletion strains, locus YDR150W, strain NUM1, stronger effect = lower value 1.01 | S. cerevisiae deletion strains, locus YDR162C, strain NBP2, stronger effect = lower value 1 | S. cerevisiae deletion strains, locus YDR318W, strain mcm21, stronger effect = lower value 0.997 | S. cerevisiae deletion strains, locus YDR388W, stronger effect = lower value 1.01 | S. cerevisiae deletion strains, locus YDR502C, strain sam2, stronger effect = lower value 1.03 | S. cerevisiae deletion strains, locus YEL061C, strain CIN8, stronger effect = lower value 1.01 | S. cerevisiae deletion strains, locus YER110C, stronger effect = lower value 1.02 | S. cerevisiae deletion strains, locus YER155C, strain BEM2, stronger effect = lower value 1 | S. cerevisiae deletion strains, locus YER167W, strain BCK2, stronger effect = lower value 1 | S. cerevisiae deletion strains, locus YGL078C, strain dbp3, stronger effect = lower value 1.01 | S. cerevisiae deletion strains, locus YGL086W, strain mad1, stronger effect = lower value 1.01 | S. cerevisiae deletion strains, locus YGL248W, strain PDE1, stronger effect = lower value 1.04 | S. cerevisiae deletion strains, locus YGR135W, strain pre9, stronger effect = lower value 1.05 | S. cerevisiae deletion strains, locus YGR252W, strain gcn5, stronger effect = lower value 1.05 | S. cerevisiae deletion strains, locus YHR030C, strain SLT2, stronger effect = lower value 1 | S. cerevisiae deletion strains, locus YHR079C, strain IRE1 (second series), stronger effect = lower value 1.01 | S. cerevisiae deletion strains, locus YHR094C, strain hxt1, stronger effect = lower value 1.02 | S. cerevisiae deletion strains, locus YHR129C, strain ARP1, stronger effect = lower value 1.01 | S. cerevisiae deletion strains, locus YHR200W, strain rpn10, stronger effect = lower value 1.01 | S. cerevisiae deletion strains, locus YIL066C, strain RNR3, stronger effect = lower value 1.01 | S. cerevisiae deletion strains, locus YIL073C, strain SPO22, stronger effect = lower value 1.04 | S. cerevisiae deletion strains, locus YIL125W, strain kgd1, stronger effect = lower value 1.01 | S. cerevisiae deletion strains, locus YIR030C, strain dcg1, stronger effect = lower value 0.999 | S. cerevisiae deletion strains, locus YJL095W, strain BCK1, stronger effect = lower value 1.08 | S. cerevisiae deletion strains, locus YJL134W, strain LCB3, stronger effect = lower value 1 | S. cerevisiae deletion strains, locus YJL168C, strain set2, stronger effect = lower value 1.02 | S. cerevisiae deletion strains, locus YJL187C, strain SWE1 (second series), stronger effect = lower value 1.03 | S. cerevisiae deletion strains, locus YJR043C, strain POL32, stronger effect = lower value 0.99 | S. cerevisiae deletion strains, locus YJR075W, strain HOC1, stronger effect = lower value 1.01 | S. cerevisiae deletion strains, locus YKL009W, strain mrt4, stronger effect = lower value 1.01 | S. cerevisiae deletion strains, locus YKL068W, stronger effect = lower value 1 | S. cerevisiae deletion strains, locus YKL085W, strain MDH1 (second series), stronger effect = lower value 1.01 | S. cerevisiae deletion strains, locus YKL085W, strain MDH1, stronger effect = lower value 1.01 | S. cerevisiae deletion strains, locus YKR001C, strain vps1, stronger effect = lower value 0.998 | S. cerevisiae deletion strains, locus YLR039C, strain RIC1, stronger effect = lower value 1.04 | S. cerevisiae deletion strains, locus YLR058C, strain SHM2, stronger effect = lower value 1.01 | S. cerevisiae deletion strains, locus YLR102C, strain apc9, stronger effect = lower value 1.01 | S. cerevisiae deletion strains, locus YLR262C, strain YPT6, stronger effect = lower value 1.07 | S. cerevisiae deletion strains, locus YLR268W, strain sec22, stronger effect = lower value 0.99 | S. cerevisiae deletion strains, locus YLR342W, strain FKS1 (second series), stronger effect = lower value 1.02 | S. cerevisiae deletion strains, locus YLR371W, strain rom2, stronger effect = lower value 0.984 | S. cerevisiae deletion strains, locus YLR418C, strain cdc73, stronger effect = lower value 1.08 | S. cerevisiae deletion strains, locus YML016C, strain PPZ1, stronger effect = lower value 1 | S. cerevisiae deletion strains, locus YML032C, strain rad52, stronger effect = lower value 1 | S. cerevisiae deletion strains, locus YML124C, strain tub3, stronger effect = lower value 1 | S. cerevisiae deletion strains, locus YMR078C, strain ctf18, stronger effect = lower value 1.01 | S. cerevisiae deletion strains, locus YMR223W, strain ubp8, stronger effect = lower value 1.01 | S. cerevisiae deletion strains, locus YMR263W, strain SAP30, stronger effect = lower value 1.02 | S. cerevisiae deletion strains, locus YMR307W, strain GAS1, stronger effect = lower value 0.978 | S. cerevisiae deletion strains, locus YNL067W, strain RPL9B, stronger effect = lower value 1.02 | S. cerevisiae deletion strains, locus YNL153C, strain GIM3, stronger effect = lower value 1.03 | S. cerevisiae deletion strains, locus YNL233W, strain BNI4, stronger effect = lower value 1.03 | S. cerevisiae deletion strains, locus YNL250W, strain rad50, stronger effect = lower value 1.01 | S. cerevisiae deletion strains, locus YNL271C, strain bni1, stronger effect = lower value 1.01 | S. cerevisiae deletion strains, locus YNL298W, strain CLA4, stronger effect = lower value 0.995 | S. cerevisiae deletion strains, locus YNL307C, strain MCK1, stronger effect = lower value 1.03 | S. cerevisiae deletion strains, locus YNR052C, strain pop2, stronger effect = lower value 1.01 | S. cerevisiae deletion strains, locus YOL006C, strain TOP1, stronger effect = lower value 1 | S. cerevisiae deletion strains, locus YOL012C, strain htz1 1.6 | S. cerevisiae deletion strains, locus YOL147C, strain pex11, stronger effect = lower value 1.01 | S. cerevisiae deletion strains, locus YOR061W, strain CKA2, stronger effect = lower value 0.994 | S. cerevisiae deletion strains, locus YOR069W, strain VPS5, stronger effect = lower value 1.01 | S. cerevisiae deletion strains, locus YOR136W, strain idh2, stronger effect = lower value 1 | S. cerevisiae deletion strains, locus YOR144C, strain elg1, stronger effect = lower value 1 | S. cerevisiae deletion strains, locus YOR184W, strain ser1, stronger effect = lower value 0.986 | S. cerevisiae deletion strains, locus YOR316C, strain cot1, stronger effect = lower value 1 | S. cerevisiae deletion strains, locus YPR119W, strain clb2, stronger effect = lower value 1.02 | S. cerevisiae deletion strains, locus YPR141C, strain kar3, stronger effect = lower value 1.01 | S. cerevisiae deletion strains, locus YPR163C, strain tif3, stronger effect = lower value 1.02 | S. cerevisiae deletion strains, locus YPR167C, strain met16, stronger effect = lower value 1.02 | S. cerevisiae deletion strains, strain wtn01, stronger effect = lower value 0.974 | S. cerevisiae strains, strain wild type, stronger effect = lower value 1.01
